Experimental data as given in PubChem BioAssay (NCATS).
Results filed as inconclusive are left out. Active and inactive are the calls of the source. Calls follow the shape of the dose curve; as a rule, active = well fitted curve in the direction sought with a large enough effect; inconclusive = small, poorly fitted or top-dose-only effect, or another doubt; inactive = no such curve, though single readings can be large; an effect the other way counts as inactive or inconclusive.

Experiments:
[1] = qHTS of pediatric cancer cell lines to identify multiple opportunities for drug repurposing: Primary screen for Rh41 cells (AID 1347108); also: nearly all actives have a fitted effect of over 70% in size
How it was run: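 Phenotypic viability qHTS, 48 h compound exposure, CellTiter-Glo luminescence read-out; multi-concentration dosing so that potency and efficacy derive directly from the primary screen's curves.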

[2] = qHTS of pediatric cancer cell lines to identify multiple opportunities for drug repurposing: Confirmatory screen for NB1643 cells (AID 1347109); also: nearly all actives have a fitted effect of over 45% in size
How it was run: (§1)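 Cells (500-1,000/well) in growth media were settled 5 h at 37 degrees C, then given compounds for 48 h. Viability was read as CellTiter-Glo luminescence. Primary runs used MIPE at 11 points (0.78 nM-46 µM) and NPC at 8 points (0.59 nM-46 µM); follow-ups used 11 points.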

[3] = qHTS of pediatric cancer cell lines to identify multiple opportunities for drug repurposing: Confirmatory screen for A673 cells (AID 1347110);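 also: cells exposed to compound for 48 h before the viability read; nearly all actives have a fitted effect of over 65% in size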
How it was run: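 A673 cells seeded at 500-1,000 cells/well, rested 5 h, then dosed; primary MIPE 11-point (0.78 nM to 46 µM), NPC (0.59 nM to 46 µM); confirmatory 11-point. CellTiter-Glo luminescence after 48 h.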

[4] = qHTS of pediatric cancer cell lines to identify multiple opportunities for drug repurposing: Confirmatory screen for SK-N-MC cells (AID 1347111);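 also: cells exposed to compound for 48 h before the readout; nearly all actives have a fitted effect of over 70% in size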
How it was run: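 Metabolically active cells were quantified by ATP-dependent luminescence (CellTiter-Glo, 15 min at room temperature) following 48 h treatment. Cells had been plated at 500-1,000 per well and settled for 5 h beforehand.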

[5] = qHTS of pediatric cancer cell lines to identify multiple opportunities for drug repurposing: Confirmatory screen for LAN-5 cells (AID 1347113); also: nearly all actives have a fitted effect of over 65% in size
How it was run: as §1

[6] = qHTS of pediatric cancer cell lines to identify multiple opportunities for drug repurposing: Confirmatory screen for DAOY cells (AID 1347114); also: nearly all actives have a fitted effect of over 65% in size
How it was run: (§2)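 Viability measured as metabolically active cells via CellTiter-Glo luminescence following 48 hours of compound exposure, 11-point dilutions in confirmatory testing. 500-1,000 cells/well plated 5 hours before dosing; controls were DMSO and 2.3 µM bortezomib.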

[7] = qHTS of pediatric cancer cell lines to identify multiple opportunities for drug repurposing: Confirmatory screen for NB-EBc1 cells (AID 1347115);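 also: cells exposed to compound for 48 h before the viability read; nearly all actives have a fitted effect of over 45% in size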
How it was run: as §1

[8] = qHTS of pediatric cancer cell lines to identify multiple opportunities for drug repurposing: Confirmatory screen for SJ-GBM2 cells (AID 1347116); also: nearly all actives have a fitted effect of over 60% in size
How it was run: as §2

[9] = qHTS of pediatric cancer cell lines to identify multiple opportunities for drug repurposing: Confirmatory screen for BT-37 cells (AID 1347117); also: nearly all actives have a fitted effect of over 55% in size
How it was run: as §1

[10] = qHTS of pediatric cancer cell lines to identify multiple opportunities for drug repurposing: Confirmatory screen for control Hh wild type fibroblast cells (AID 1347121); also: nearly all actives have a fitted effect of over 70% in size
How it was run: as §1

[11] = qHTS of pediatric cancer cell lines to identify multiple opportunities for drug repurposing: Confirmatory screen for U-2 OS cells (AID 1347122); also: nearly all actives have a fitted effect of over 65% in size
How it was run: as §1

[12] = qHTS of pediatric cancer cell lines to identify multiple opportunities for drug repurposing: Confirmatory screen for Rh41 cells (AID 1347123); also: nearly all actives have a fitted effect of over 60% in size
How it was run: as §1

[13] = qHTS of pediatric cancer cell lines to identify multiple opportunities for drug repurposing: Confirmatory screen for RD cells (AID 1347124)
How it was run: as §1

[14] = qHTS of pediatric cancer cell lines to identify multiple opportunities for drug repurposing: Confirmatory screen for Rh30 cells (AID 1347126); also: nearly all actives have a fitted effect of over 55% in size
How it was run: as §1

[15] = qHTS of pediatric cancer cell lines to identify multiple opportunities for drug repurposing: Confirmatory screen for TC32 cells (AID 1347118)
How it was run: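 TC32 cells, 500-1,000/well in growth medium, compound-treated 48 h at 37 °C; viability from CellTiter-Glo luminescence. Primary screen: MIPE 11-point (0.78 nM–46 µM final), NPC 8-point (0.59 nM–46 µM final); confirmatory at 11-point dilutions.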

[16] = qHTS of pediatric cancer cell lines to identify multiple opportunities for drug repurposing: Confirmatory screen for MG 63 (6-TG R) cells (AID 1347119); also: nearly all actives have a fitted effect of over 55% in size
How it was run: as §1

[17] = qHTS of pediatric cancer cell lines to identify multiple opportunities for drug repurposing: Primary screen for Rh30 cells (AID 1347107); also: nearly all actives have a fitted effect of over 75% in size
How it was run: as §1

[18] = qHTS of pediatric cancer cell lines to identify multiple opportunities for drug repurposing: Confirmatory screen for Rh18 cells (AID 1347125); also: nearly all actives have a fitted effect of over 55% in size
How it was run: as §1

[19] = qHTS of pediatric cancer cell lines to identify multiple opportunities for drug repurposing: Confirmatory screen for BT-12 cells (AID 1347112); also: nearly all actives have a fitted effect of over 55% in size
How it was run: as §1

Measured: Potency
Potency is read from the fitted curve at half-maximal effect.

CN1CC[C@@H](c2c(O)cc(O)c3c(=O)cc(-c4ccccc4Cl)oc23)[C@@H](O)C1
inactive: [7] | [10]
active: [1] 296 nM | [2] 261 nM | [3] 522 nM | [4] 414 nM | [5] 465 nM | [6] 465 nM | [8] 369 nM | [9] 414 nM | [11] 329 nM | [12] 369 nM | [13] 737 nM | [14] 369 nM

Cn1c(=O)n(-c2ccc(C(C)(C)C#N)cc2)c2c3cc(-c4cnc5ccccc5c4)ccc3ncc21
active: [1] 132 nM | [3] 2610 nM | [4] 2330 nM | [5] 2080 nM | [7] 7370 nM | [8] 3290 nM | [9] 1170 nM | [15] 827 nM | [16] 369 nM | [11] 2930 nM | [12] 2330 nM | [14] 2330 nM

CC(C)c1cc(C(=O)N2Cc3ccc(CN4CCN(C)CC4)cc3C2)c(O)cc1O
inactive: [17] | [10]
active: [2] 369 nM | [3] 293 nM | [4] 585 nM | [5] 465 nM | [9] 414 nM | [15] 465 nM | [11] 414 nM | [12] 585 nM | [18] 657 nM | [14] 585 nM

Cc1cc(Nc2cc(NC(=O)c3c(Cl)cccc3Cl)ccn2)nc(N)n1
active: [2] 5850 nM | [3] 603 nM | [4] 657 nM | [19] 1310 nM | [5] 9270 nM | [9] 5220 nM | [15] 827 nM | [10] 20800 nM | [12] 269 nM | [14] 24000 nM
inactive: [17] | [8]

COc1ccc(OC)c(-c2nnc3ccc(-c4ccc(OC)c(O[C@@H]5CCOC5)c4)nn23)c1
inactive: [19]
active: [1] 20900 nM | [2] 5220 nM | [3] 10400 nM | [4] 4650 nM | [9] 7370 nM | [15] 2930 nM | [12] 2930 nM | [14] 4140 nM

O=C(CCCCCCC(=O)Nc1ccc([C@H]2O[C@@H](CSc3nc(-c4ccccc4)c(-c4ccccc4)o3)C[C@@H](c3ccc(CO)cc3)O2)cc1)NO
active: [1] 9350 nM

Nc1ncnc2c1c(-c1cccc(OCc3ccccc3)c1)cn2C1CC(CN2CCCC2)C1 (stereo unspecified)
active: [1] 1870 nM

CC(C)c1cc(-c2n[nH]c(=O)n2-c2ccc3c(ccn3C)c2)c(O)cc1O
active: [3] 18500 nM
inactive: [4] | [5] | [7] | [8] | [9] | [15] | [10]

CC(C)(C)c1cnc(CSc2cnc(NC(=O)C3CCNCC3)s2)o1
inactive: [17] | [10]
active: [2] 165 nM | [3] 414 nM | [4] 329 nM | [6] 1170 nM | [8] 414 nM | [9] 261 nM | [15] 465 nM | [11] 1310 nM | [12] 329 nM

COC(=O)c1ccc2c(C(=Nc3ccc(N(C)C(=O)CN4CCN(C)CC4)cc3)c3ccccc3)c(O)[nH]c2c1
active: [1] 18700 nM | [2] 16500 nM | [4] 18500 nM | [5] 18500 nM | [6] 26100 nM | [15] 18500 nM | [16] 3290 nM | [11] 13100 nM | [12] 8270 nM | [18] 26100 nM | [14] 16500 nM
inactive: [19] | [7] | [8] | [10]

O=C(Cc1ccc(-c2ccc(OCCN3CCOCC3)cc2)cn1)NCc1ccccc1
inactive: [14]
active: [1] 29.6 nM | [3] 131 nM | [4] 147 nM | [5] 147 nM | [6] 117 nM | [9] 147 nM | [15] 117 nM | [16] 82.7 nM | [11] 369 nM | [12] 92.8 nM

CC[C@@H]1C(=O)N(C)c2cnc(Nc3ccc(C(=O)NC4CCC(N5CCN(CC6CC6)CC5)CC4)cc3OC)nc2N1C(C)C (stereo partly specified)
active: [17] 16600 nM
inactive: [2] | [6] | [8] | [9] | [16] | [10] | [11] | [12] | [18] | [14]

COc1cc(OC2CCN(C)CC2)ccc1Nc1ncc2c(n1)n(C1CCCC1)c(=O)n2C
active: [1] 18700 nM

Cn1c2ccccc2c2c3c(c4c5ccccc5n(CCC#N)c4c21)CNC3=O
active: [2] 20800 nM | [3] 4650 nM | [4] 465 nM | [9] 5850 nM | [15] 4140 nM | [11] 3690 nM | [12] 29300 nM
inactive: [19] | [10]

CCOc1cc2ncc(C#N)c(Nc3ccc(F)c(Cl)c3)c2cc1NC(=O)C=CCN(C)C
active: [1] 1870 nM | [4] 65.7 nM | [9] 65.7 nM | [15] 58.5 nM
inactive: [7] | [8] | [10] | [13] | [18]

CCS(=O)(=O)c1cccc(-c2cc(C(=O)NC3CCN(C)CC3)c(C)c3[nH]c4ncc(C)cc4c23)c1
active: [1] 1320 nM | [2] 414 nM | [3] 928 nM | [4] 117 nM | [5] 1170 nM | [6] 16500 nM | [7] 16500 nM | [8] 5220 nM | [9] 1850 nM | [15] 117 nM | [11] 10400 nM | [12] 657 nM | [13] 2610 nM | [18] 1850 nM | [14] 522 nM
